# In all, about 360,000 compounds went through this assay and about 17,000 (4.7%) were called active. Roughly 5% stayed inconclusive and do not appear here. Cut-off read from the data, not from the text of the source: active = activity change below about -50%; inconclusive = mostly about -30% to -49%; inactive = weaker than that. This excerpt belongs to a sample that is enriched for actives.
# Assay: qHTS for Inhibitors of Inflammasome Signaling: IL-1-beta AlphaLISA Primary Screen
# Settings: THP-1 LPS/ATP IL-1B secretion, 16 h; at 57.5 µM, stronger effect = lower value
# How it was run: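 THP-1 cells pretreated 1 hr with compounds (up to 57.5 uM final), then stimulated with LPS (250 ng/mL final) plus ATP (1.25 mM final); secreted IL-1B measured by AlphaLISA after 16 hr, decreased signal indicating inhibition.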
# % is set by controls: 0 for no effect and ±100 for the full control effect.
row,SMILES,activity change
1,O=C(Nc1ccccc1)Nc1ccccc1C(=O)NCc1ccco1,-56.9% (active)
2,Clc1cccc(N=C2NN=C(c3ccc4c(c3)OCCO4)CS2)c1,-71.7% (active)
3,O=C(O)CC12CC3CC(C1)CC(n1ncc(NCc4ccc(F)cc4)c(Cl)c1=O)(C3)C2,-16% (inactive)
4,CCCCN(CCCC)C(=O)CCS(=O)(=O)c1ccc2c(c1)n(C)c(=O)c(=O)n2C,7.06% (inactive)
5,COc1cc(C=NC2CCCCC2)ccc1O,9.61% (inactive)
6,CC(C)C[C@H]1CNC(=S)N1C[C@H]1CCCN1C[C@H](Cc1ccc(O)cc1)N1C[C@H](Cc2ccc(O)cc2)N(CC2CCCCC2)C1=S,-11.2% (inactive)
7,O=C(CN(Cc1ccc(Br)cc1)S(=O)(=O)c1ccccc1)NCc1ccncc1,-5.94% (inactive)
8,Cc1ccc(C(C(=O)NCC2CCCO2)N(C(=O)c2snc(C(N)=O)c2N)c2ccc(C(C)C)cc2)o1 (stereo not given),-54.6% (active)
9,CCOC(=O)C(NC(=O)CC(C)C)(Nc1sc2c(c1C(N)=O)CCCC2)C(F)(F)F (stereo not given),inactive
10,c1ccc(-c2c[nH]c(-c3ccccc3)c2)cc1,14% (inactive)
11,Cc1cc(-c2nnc(SCC(=O)Nc3ccc(F)cc3)n2N)n[nH]1,20.7% (inactive)
12,Cc1ccccc1-n1c(SCC(=O)NCc2cccs2)nnc1-c1ccncc1,-2.89% (inactive)
13,O=[N+]([O-])c1cccc(/C=N/Nc2ncc(Br)cn2)c1,-8.3% (inactive)
14,Cc1ccc(NC(=O)C(C)OC(=O)C2CC3CCCC(C2)C3=O)cc1S(=O)(=O)N1CCOCC1 (stereo not given),21% (inactive)
15,CCCCCCN1CCN(C2CN(Cc3cn(CCCCCC)nn3)S(=O)(=O)C2)CC1 (stereo not given),-17.7% (inactive)
16,COCCCNC(=O)Cc1ccc(-n2c(C)nc3cccnc32)cc1,22.7% (inactive)
17,Cc1ccccc1Nc1nc(-c2cccnc2)cs1,-83.1% (active)
18,Nc1cccc(-c2cncc(N3CCN(Cc4ccccn4)CC3)n2)c1,-1.3% (inactive)
19,CC(C)(C)OC(=O)N(Cc1ccccc1)Cc1ccc(OCc2cccc(NC(=O)c3ccccc3)c2)cc1,9.51% (inactive)
20,COc1ccc(C(O)(C2CCCCC2)C(CN2CCCC2)c2ccccc2)cc1 (stereo not given),-54.5% (active)
21,O=C(Nc1ccc(N2C(=O)c3cccc4cccc(c34)C2=O)cc1)c1ccc(N2CCCCC2)c([N+](=O)[O-])c1,-6.25% (inactive)
22,CCCNC(=O)C1(C)CCN(C(=O)c2cc(F)ccc2C)C1 (stereo not given),34.1% (inactive)
23,CC1=NC2(CCCc3c2no[n+]3[O-])N(O)C1(C)C (stereo not given),1.59% (inactive)

row,SMILES,activity change
1,Cc1nn(-c2ccccc2)c(-n2cccc2)c1C(=O)O,20.3% (inactive)
2,CC1(C)CC(=O)C=C(c2ccccc2CO)C1=O,22.9% (inactive)
3,COc1ccc(C2c3[nH]c4ccccc4c3CCN2CCCn2cccn2)cc1C (stereo not given),-18.9% (inactive)
4,O=C(Cc1ccc(S(=O)(=O)N2CCOCC2)s1)NCCOc1ccccc1F,6.24% (inactive)
5,CNc1ccc([N+](=O)[O-])cc1C(=O)O,12.5% (inactive)
6,CC(=O)N1CCc2c(sc(NC(=O)CCS(=O)(=O)c3ccccc3)c2C#N)C1,inactive
7,COc1ccc(CNC(=O)COC(=O)C(CCSC)N2C(=O)c3ccccc3C2=O)cc1 (stereo not given),5% (inactive)
8,Cc1c(NC(=O)c2coc(=O)c(Br)c2)c(=O)n(-c2ccccc2)n1C,-72.5% (active)
9,COc1cccc(OCc2nnc3n2N=C(c2ccccc2)C(CC(=O)O)S3)c1 (stereo not given),29.1% (inactive)
10,CC(OC(=O)c1cccnc1Cl)C(=O)NC1CCCCC1 (stereo not given),-3.91% (inactive)
11,COCCNC(=O)c1cc2c(Br)ccc(Br)c2nc1N,-2.49% (inactive)
12,CCOc1ccc(NC(=O)c2ccc(NC(=O)C3CCCO3)cc2)cc1 (stereo not given),-7.47% (inactive)
13,COc1cccc(C(O)Cc2nc3ccccc3n2C)c1OC (stereo not given),11.4% (inactive)
14,O=C(/C=C/[C@H]1O[C@@H](n2cnc3c(NC(=O)c4ccccc4)ncnc32)[C@H](O)[C@@H]1O)NCc1ccccc1,1.22% (inactive)
15,CC1(C(=O)NS(=O)(=O)c2cccc(F)c2)CCN1C(=O)Cc1ccc(Cl)cc1Cl (stereo not given),-15.9% (inactive)
16,Cc1ccc(OCC(O)CN2CCN(CC(O)COc3ccc(C)cc3Cl)CC2)c(Cl)c1 (stereo not given),4.54% (inactive)
17,Cc1ccc(S(=O)(=O)N2C[C@H]3C(=O)C[C@@H](c4cccc5ccccc45)N(S(=O)(=O)c4ccc(C)cc4)[C@H]3C[C@H]2c2ccc(Cl)cc2)cc1,0.625% (inactive)
18,COc1ccc2c(c1)C(=O)CC(c1ccccc1)O2 (stereo not given),-12.1% (inactive)
19,O=C(CN1C(=O)NC2(CCCCCCC2)C1=O)NCc1ccc(F)cc1,-15.9% (inactive)
20,CCOc1ccc(S(=O)(=O)NCCC(=O)NCC(C)(C)N2CCOCC2)cc1,12.3% (inactive)
21,N#Cc1c(-c2cccs2)nc(SCC(=O)c2ccc(Br)cc2)[nH]c1=O,13.2% (inactive)
22,CC1Sc2ccc(S(=O)(=O)CCC(=O)NCc3ccccc3Cl)cc2NC1=O (stereo not given),18.9% (inactive)
23,CN(C)C(CNC(=O)c1cc2ccccc2o1)c1ccccc1 (stereo not given),-4.24% (inactive)

row,SMILES,activity change
1,Cc1cc(C(=O)N/N=C\C(Br)=C\c2ccccc2)c(C)o1,-99% (active)
2,CCOC(=O)c1c(NC(=O)COC(=O)c2ccc(S(=O)(=O)C(F)F)cc2)sc(C(=O)N(C)C)c1C,-22% (inactive)
3,CC(=O)OC(C)C[N+](C)(C)C (stereo not given),-70.2% (active)
4,O=C(CN1C(=O)NC2(CCOc3ccccc32)C1=O)NCc1ccc(F)cc1 (stereo not given),-15.8% (inactive)
5,COCc1ccc(C(=O)N2CCc3c([nH]c4ccccc34)C2c2ccccn2)s1 (stereo not given),-55.4% (active)
6,COc1cccc(N(C(=O)c2snc(C(N)=O)c2N)C(C(=O)NCC2CCCO2)c2c[nH]c3ccccc23)c1 (stereo not given),-66.5% (active)
7,O=C(OCC(=O)N1CCCCCC1)c1cccc(Cl)c1Cl,9.58% (inactive)
8,C=CCn1c(=N)n(CC(O)COc2ccc(OC)cc2)c2ccccc21 (stereo not given),-22.5% (inactive)
9,CCOC(=O)C1(C)CCCN(C(=O)c2cccc(Cl)c2)C1 (stereo not given),37% (inactive)
10,CN(C)CCNC(=O)c1ccc(Cl)c2cc3ccccc3nc12,-112% (active)
11,CC1C(=O)Nc2ccccc2N1C(=O)c1c(F)cccc1F (stereo not given),-9.24% (inactive)
12,C=CCn1c2ccccc2c2nnc(SCc3[nH]c(=O)[nH]c3C(=O)CCCCC(=O)OCC)nc21,-80.5% (active)
13,C#CCOCCOCCOCCNc1nc(N2CCN(C(=O)Cn3cc(CCCCN)nn3)CC2)nc(N2CCN(C(=O)[C@H](CCCCN)n3cc(CCC(=O)O)nn3)CC2)n1,58.3% (inactive)
14,COc1cc(N/C=C2\CC(=O)NC(C)=C2C#N)cc(OC)c1OC,18.8% (inactive)
15,Cc1nn(Cc2ccc(Cl)cc2)c(Cl)c1/C=N/NC(=O)c1cccnc1,-70.6% (active)
16,COc1ccccc1OCC(=O)OCc1cc(-c2ccco2)on1,1.02% (inactive)
17,COc1ccc(CN(C)Cc2nc3cc(OC)c(OC)cc3c(=O)[nH]2)c(OC)c1,1.63% (inactive)
18,CNS(=O)(=O)c1ccc2c(c1)[nH]c(=S)n2C,-25% (inactive)
19,CCc1ccc(C2C(C#N)=C(N)Oc3n[nH]c(CC(=O)OC)c32)cc1 (stereo not given),-9.71% (inactive)
20,COc1ccc2sc(-c3ccc(N(C)C)cc3)c(-c3ccc4cc[nH]c4c3)c2c1,-13.1% (inactive)
21,O=C1[C@H]2[C@@H](c3ccc(C(F)(F)F)cc3)N[C@]3(CCCN(Cc4ccc(Br)cc4)C3=O)[C@H]2C(=O)N1Cc1ccccc1,-13.1% (inactive)
22,NNc1cccc(C=Cc2ccccc2)cc1=O,-13.4% (inactive)
23,OC[C@@H]1CN(Cc2ccc3c(c2)OCO3)C[C@H](n2cnc3c(NCc4ccco4)ncnc32)O1,0.259% (inactive)

row,SMILES,activity change
1,COc1ccccc1OCC(O)CN1CCOCC1 (stereo not given),5.64% (inactive)
2,CCOCCCN(C)C1CCN(C(=O)c2oc3ccccc3c2NC(=O)COc2cccc(C)c2)CC1,-84% (active)
3,CC1CCCCC1NC(=O)/C(C#N)=C/C=C/c1ccccc1[N+](=O)[O-] (stereo not given),-103% (active)
4,Cc1ccc(S(=O)(=O)c2c[nH]c3ccc(Cl)cc3c2=O)cc1,-2.27% (inactive)
5,COc1ccc(CN2C(=O)C(CC(=O)NCc3cccc4ccccc34)CC(C(=O)N3CCOCC3)=C2C)cc1 (stereo not given),-5.05% (inactive)
6,CCOC(=O)/C(=N\Nc1cc(Cl)ccc1Cl)N1CCN(C)CC1,19% (inactive)
7,CC(C)c1cc(C(N)=O)c(NC(=O)c2cccc(COc3ccc(Br)cc3)c2)s1,-75.7% (active)
8,CCC(C)(C)n1nnnc1C(c1ccc(OC)c(OC)c1)N1CCN(C(=O)c2ccco2)CC1 (stereo not given),1.37% (inactive)
9,Cc1ccnc(NC(=O)c2ccc(Cl)c([N+](=O)[O-])c2)c1,-78.4% (active)
10,O=C(Nc1cccc(-c2cscn2)c1)C1CCN(Cc2ccsc2)CC1,-28.7% (inactive)
11,CC1=NOC(=O)/C1=C\c1ccccc1,11.9% (inactive)
12,COc1cc2c(cc1OC)C(C)N(S(=O)(=O)c1cnc(Cl)c(Cl)c1)CC2 (stereo not given),-97.4% (active)
13,Cc1cc(Cl)ccc1C(=O)C1CCCN(C(=O)c2ccc3c(c2)OCO3)C1 (stereo not given),-15.9% (inactive)
14,O=C(NCc1ccco1)c1ccc([N+](=O)[O-])cc1Cl,15.3% (inactive)
15,O=[N+]([O-])c1ccc(CN2CC(N3CCC(c4ccccc4)CC3)CS2(=O)=O)cc1 (stereo not given),-10.2% (inactive)
16,CC(C)C1C(=O)N(Cc2cn(CCC3OCCO3)nn2)CCS(=O)(=O)N1Cc1ccc(-c2ccccc2C(F)(F)F)cc1 (stereo not given),-17.2% (inactive)
17,CCN1C(=O)[C@H]2[C@@H](c3ccc(C(F)(F)F)cc3)N[C@]3(CCCN(Cc4ccc(Br)cc4)C3=O)[C@H]2C1=O,-19.9% (inactive)
18,CS(=O)(=O)c1sc(C(=O)NC(=S)Nc2ccc(OC(F)(F)F)cc2)c2c1C=CCC2,21.9% (inactive)
19,CCC(C(=O)NCc1ccccc1)n1c(Cc2cc(F)cc(F)c2)nc2ccccc21 (stereo not given),-4.41% (inactive)
20,CSc1cccc(NC(=S)N(C(C)C)C(C)c2ccccn2)c1 (stereo not given),-98.3% (active)
21,C(=N\Nc1ccc2ccccc2n1)/c1ccc2c(c1)OCO2,-9.79% (inactive)

# Source: PubChem BioAssay AID743279 (National Center for Advancing Translational Sciences (NCATS), 2014)
